In the library only some 1.1% were active in any assay of this set; here they are far more common.
S1P4 antagonist: S1P4 receptor antagonists, primary screen, cell-based; 0.26% of 220,000 active; inhibition, % at 4.98 µM; AID 1510, 2009; S1P4-expressing cells, antagonist mode, reporter read-out; Sphingosine 1-phosphate receptor 4 (Homo sapiens), O95977; in the data active means inhibition above about 29%;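 further: 0% = wells stimulated with agonist and 100% = vehicle wells without agonist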
SUMO HTRF inh: inhibitors of in vitro SUMOylation cascade, primary screen, biochemical, HTRF, uHTS | 0.36% of 290,000 active | inhibition, % at 35 µM | SUMO-conjugating enzyme UBC9 (Homo sapiens), P63279 | AID 2006, 2009 | HTRF SUMOylation assay, SAE1/SAE2 + UBC9; in the data active means inhibition above about 50%, passing the limit was not always enough
Target sequence (P63279 whole entry, looked up): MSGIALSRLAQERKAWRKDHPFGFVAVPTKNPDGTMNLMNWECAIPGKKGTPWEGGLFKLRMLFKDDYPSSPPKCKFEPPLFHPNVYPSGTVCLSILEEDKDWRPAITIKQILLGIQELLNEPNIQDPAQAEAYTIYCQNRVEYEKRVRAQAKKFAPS
S1P4 agonist: S1P4 receptor agonists, primary screen, cell-based. Sphingosine 1-phosphate receptor 4 (Homo sapiens), O95977. S1P4-expressing cell line, agonist reporter assay. activation, % at 4.98 µM. 0.35% of 220,000 active; in the data active means activation above about 11%;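 further: 0% = DMSO vehicle and 100% = reference agonist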
DTT redox prof: compounds producing H2O2 with reducing agent – biochemical, NIH compound library profiling, artefact control for MLSCN library redox annotation, primary screen | DTT-dependent redox cycling H2O2, phenol red/HRP absorbance; 100% = 100 µM peroxide control, 0% = buffer | activation, % at 10 µM | 0.03% of 200,000 active | AID 878, 2007;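 active means activation of at least 50% relative to the plate's high and low controls in the primary single-dose screen; inactive means activation below 50%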;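 further: compound incubated with DTT at 0.8 mM final as the reducing agent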
S1P3 antag: S1P3 receptor antagonists, primary screen, cell-based. AID 485, 2006. 0.27% of 170,000 active. inhibition, % at 4.98 µM. CHO S1P3 NFAT-BLA reporter, FRET fluorescence, antagonist mode;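 active means inhibition above the plate cutoff, the mean inhibition of test wells on that plate plus 3 SD, cut at about 28% in these data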;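 further: cells challenged with S1P at its EC80 of 0.8 µM; blue over green emission ratio from cleaved BLA substrate after 4 h stimulation; 0% = S1P-stimulated wells and 100% = unstimulated DMSO-only wells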
Target sequence (Q99500 whole entry, looked up): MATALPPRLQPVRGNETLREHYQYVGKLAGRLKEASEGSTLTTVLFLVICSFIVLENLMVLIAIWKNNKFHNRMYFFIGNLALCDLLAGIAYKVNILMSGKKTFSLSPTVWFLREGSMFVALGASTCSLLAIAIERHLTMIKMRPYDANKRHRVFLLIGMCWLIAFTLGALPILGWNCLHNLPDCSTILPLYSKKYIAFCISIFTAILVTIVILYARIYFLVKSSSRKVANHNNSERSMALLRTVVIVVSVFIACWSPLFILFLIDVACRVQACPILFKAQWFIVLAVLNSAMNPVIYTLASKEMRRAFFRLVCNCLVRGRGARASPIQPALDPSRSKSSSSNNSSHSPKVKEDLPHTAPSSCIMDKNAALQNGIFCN
p97 inhibitor: inhibitors of human p97 ATPase, primary screen, biochemical; 0.42% of 220,000 active; inhibition, % at 8 µM; AID 1481, 2009; recombinant p97 ATPase, Kinase-Glo ATP luminescence, 3 h; in the data active means inhibition above about 15%;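 further: 0% = DMSO vehicle and 100% = wells lacking enzyme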
An asterisk follows results filed as active; x = not tested or not shown; ! = not active in a repeat.

SMILES	S1P4 antagonist	SUMO HTRF inh	S1P4 agonist	DTT redox prof	S1P3 antag	p97 inhibitor
CCOc1ccccc1N(CC(=O)Nc1ccccc1C(=O)N1CCCC1)S(C)(=O)=O	x	-10	x	x	x	x
COc1ccc(Nc2ncc3c(n2)CC(c2ccccc2)CC3=O)cc1 (configuration not stated)	-9	5	1	-1	53*	-3
COc1ccc(N2CCN(C(=O)c3cc(=O)c4cc(C)c(C)cc4o3)CC2)cc1	x	8	x	x	x	x
COC(=O)CS(=O)(=O)c1nnc([C@H](Cc2ccccc2)NC(=O)OC(C)(C)C)o1	-1	8	-2	3	-10	6
Cc1ccc(NC(=S)N2CCN(S(=O)(=O)c3ccc(F)cc3)CC2)cc1	x	-10	x	x	x	x
Cc1cc(F)ccc1NCC(=O)Nc1ccccc1Br	-2	-22	0	0	-3	4
COc1ccccc1NC(=O)c1sc2nc(-c3ccco3)ccc2c1N	-11	54*	2	0	-7	2
CCOP(=O)(Nc1ccc2oc(=O)c3ccccc3c2c1)OCC	-13	27	-1	x	12	1
Cc1c(NC(=S)NNC(=O)CCC(=O)O)c(=O)n(-c2ccccc2)n1C	-3	21	1	x	-12	3
COc1cn(-c2ccccc2)nc1C(=O)Nc1ccc(C)cc1Cl	x	8	x	x	x	x
COC(=O)C1CCN(C(=O)COc2cc3sc(C)nc3c3sccc23)CC1	12	26	1	0	55*	-4
CCCCNC(=O)c1ccc(Cn2c(=S)[nH]c3c([nH]c4ccc(OC)cc43)c2=O)cc1	-13	53*	5	1	-1	2
O=C(O)c1ccc(S(=O)(=O)/N=C2\C=C(Nc3ccccc3F)C(=O)c3ccccc32)cc1	x	92*	x	x	x	x
COc1cc(C(=O)NS(=O)(=O)c2ccccc2C)ccc1Cc1cn(C)c2ccc(NC(=O)OC3CCCC3)cc12	11	72*	1	x	-6	0
COCCN=c1scc(-c2cccs2)n1/N=C/c1ccc(O)c(O)c1O	-16	1	13*	2	-9	2
N/N=C(/Cc1nc2ccccc2[nH]1)c1ccc([N+](=O)[O-])cc1	-1	-8	-2	-2	-7	-1
CC1CCN(CCCn2c(=S)[nH]c3ccc(N4CCOCC4)cc3c2=O)CC1	8	56*	-1	-5	x	0
COc1ccc(CNC(=O)c2cc3c(=O)n4ccccc4nc3n(Cc3ccco3)c2=N)cc1	8	x	-1	2	-4	35*
CCN(CC)CC(=O)Nc1c(C)cccc1C	-13	-3	1	0	-9	20*!
N=c1oc2cc(O)ccc2cc1C(=O)Nc1ccccn1	-52	30	74*	1	-72	0
Cn1ccs/c1=N\C(=O)Nc1cccc(C(F)(F)F)c1	x	-12	x	x	x	x
Cc1ccc(-n2c(O)c(C=Nc3ccccc3-c3n[nH]c(=S)[nH]c3=O)c3ccccc3c2=O)cc1C	-8	53*	1	-2	-14	0
O=C(Cc1cccs1)Nc1cccc(C(=O)Nc2ccco2)c1	-20	11	-3	0	52*	-1
CC(Oc1ccc2c3c(c(=O)oc2c1)CCC3)C(=O)NCCCn1ccnc1 (configuration not stated)	x	12	x	x	x	x
O=C(Cn1c(C(F)(F)F)nc2ccccc21)NCCN1CCCC1	12	-5	3	0	-20	5
SMILES	S1P4 antagonist	SUMO HTRF inh	S1P4 agonist	DTT redox prof	S1P3 antag	p97 inhibitor
COc1ccc(OC)c(C2C(C(C)=O)=C(O)C(=O)N2CCC(=O)O)c1 (configuration not stated)	-20	8	-3	1	104*	6
c1csc(CCNc2ncnc3sc4c(c23)CCC4)c1	x	-2	x	-1	94*	x
Cn1cc([N+](=O)[O-])c(C(=O)Nc2cc(Oc3cccnc3)cc([N+](=O)[O-])c2)n1	31*	-12	-5	-7	x	-1
CC1=Nc2nc(N3CCCCC3)c(C#N)c3c4c(nc(c23)N1)N(c1ccc(C(C)C)cc1)C(=O)C4	-29	60*	-1	0	-3	9
CCOC(=O)c1c(S(=O)(=O)N(C)C2CCCCC2)c(C)n(C)c1C	x	1	x	x	x	x
C=CCN(c1ccc(C(=O)NCCc2ccccc2)cc1)S(C)(=O)=O	-12	5	0	1	x	-1
Cc1ccc(CNC(=O)c2cc3c(s2)CN(Cc2ccccc2)C3)cc1	-5	-2	2	0	3	-1
Cc1cc(O)c(CN(C)C)c2c1C(=O)/C(=C/c1ccco1)O2	x	18	x	x	x	x
Cc1[nH][nH]c(=O)c1C(c1c(C)[nH][nH]c1=O)c1cn(Cc2ccc(F)cc2)c2ccccc12	-14	80	1	0	3	26*
COC(=O)c1cccc(-c2ccc(C(c3c(C)[nH][nH]c3=O)c3c(C)[nH][nH]c3=O)o2)c1	0	x	1	0	-4	12
Cc1cc(NC2CCCCC2)nc(-c2ccccc2O)n1	5	27	1	-8	x	0
CC(=O)c1ccc(NC(=O)C(Cc2ccccc2)n2cccc2)cc1 (configuration not stated)	-13	7	1	x	13	-1
COc1cc(SC)ccc1C(=O)Nc1ccc(C)cc1	9	-2	-2	0	17	0
COc1ccc(NC(=O)Cc2ccc(Cl)c(Cl)c2)cn1	-14	0	2	0	2	4
S=C(Nc1ccc(Cl)cc1)c1nc2ccccc2s1	1	-27	2	-3	x	3
COc1ccc2c(c1)c(=O)oc1c(C)c(OCc3cc(C(=O)O)oc3C)ccc12	-7	70*	3	0	0	7
CCN(CC)c1ccc(/C=C/c2nc3ccccc3s2)cc1	6	8	3	5	x	6
Cc1ccc(C2C(C#N)=C(N)SC(N)=C2C#N)o1	-28	42	-1	3	0	15*
CCOc1cc(/C=C(\C#N)C(=O)Nc2cccc(C(=O)O)c2)ccc1OCc1ccc(Br)cc1	x	62*	x	x	x	x
Cc1ccc(C(C[N+](=O)[O-])c2c(C)[nH]n(-c3ccccc3)c2=O)cc1 (configuration not stated)	-11	71*	1	0	0	2
Cn1ccnc1SCC(=O)Nc1cccc(S(=O)(=O)N2CCCCC2)c1	-21	11	0	-2	1	-2
Cc1[nH]n(-c2ccccc2)c(=O)c1C(C[N+](=O)[O-])c1ccc(F)cc1 (configuration not stated)	-9	88*	1	-1	-7	-3
O=[N+]([O-])c1cc(Cl)cc(/C=N/NC(=S)Nc2ccc(S(=O)(=O)N3CCOCC3)cc2)c1O	10	95*	0	x	16	2
Cc1ccc(C)c(-c2nc3ccc(N)cc3[nH]2)c1	-15	50*	-1	1	-9	3

Screening data (PubChem)
